PubChem BioAssay AID504885 (Johns Hopkins Ion Channel Center, 2011)
Calls of active or inactive are those of the source.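 How the source made its calls: active means TRPC6 cation channel blocked by over 30% at any dose tested, plus a fitted dose response curve; inactive means the rest.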

What follows are compounds tested against Short transient receptor potential channel 6 (Mus musculus) (UniProt Q61143) (assay: mouse TRPC6 channel inhibitors, SAR follow-up, HEK293 cells, membrane potential dye, set 2 (AID 504885)). Conditions: acetylcholine-stimulated; series mostly up to 20 µM.
Chain of Short transient receptor potential channel 6 (Mus musculus) (Q61143 whole entry, looked up): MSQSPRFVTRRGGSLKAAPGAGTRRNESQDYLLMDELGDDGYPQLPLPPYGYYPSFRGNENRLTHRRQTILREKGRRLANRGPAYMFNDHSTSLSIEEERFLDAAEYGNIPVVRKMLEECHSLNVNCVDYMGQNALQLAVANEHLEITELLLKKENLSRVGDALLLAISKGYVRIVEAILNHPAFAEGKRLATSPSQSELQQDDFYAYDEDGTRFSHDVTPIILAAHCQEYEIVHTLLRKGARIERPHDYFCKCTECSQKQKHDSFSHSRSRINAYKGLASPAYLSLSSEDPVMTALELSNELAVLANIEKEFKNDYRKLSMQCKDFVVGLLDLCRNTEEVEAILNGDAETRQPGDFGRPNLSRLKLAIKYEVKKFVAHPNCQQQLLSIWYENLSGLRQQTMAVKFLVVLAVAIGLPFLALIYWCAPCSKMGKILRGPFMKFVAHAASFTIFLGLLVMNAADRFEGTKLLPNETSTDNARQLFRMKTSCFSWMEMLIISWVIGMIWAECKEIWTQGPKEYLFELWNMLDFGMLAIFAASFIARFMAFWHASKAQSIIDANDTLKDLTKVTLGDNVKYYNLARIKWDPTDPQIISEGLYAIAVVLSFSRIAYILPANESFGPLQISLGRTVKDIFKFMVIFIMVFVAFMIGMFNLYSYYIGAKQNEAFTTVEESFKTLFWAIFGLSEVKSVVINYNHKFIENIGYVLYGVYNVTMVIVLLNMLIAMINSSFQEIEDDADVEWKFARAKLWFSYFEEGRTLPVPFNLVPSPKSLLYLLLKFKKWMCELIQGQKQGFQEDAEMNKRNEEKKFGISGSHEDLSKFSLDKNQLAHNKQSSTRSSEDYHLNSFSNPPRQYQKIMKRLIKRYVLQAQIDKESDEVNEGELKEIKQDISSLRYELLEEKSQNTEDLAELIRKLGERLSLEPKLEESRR

outcome, inactive:
CN1CCN(Cc2ccc3nsnc3c2)CC1CCO (stereo not given)
Clc1ccc(SCc2cc(N3CCCCC3)nc(-c3ccccn3)n2)cc1
Cc1cccc(CN2CCN(Cc3ccc4nsnc4c3)CC2CCO)n1 (stereo not given)
O=S(=O)(Cc1cc(N2CCN(c3ccccc3)CC2)nc(-c2ccccn2)n1)c1ccccc1
OCCC1CN(Cc2ccc3nsnc3c2)CCN1CCCc1ccccc1 (stereo not given)
O=S(=O)(Cc1cc(N2CCOCC2)nc(-c2ccccn2)n1)c1ccccc1
CC(C)N1CCC(N2CCN(Cc3ccc4nsnc4c3)CC2CCO)CC1 (stereo not given)
CC(C)N1CCN(Cc2ccc3nsnc3c2)CC1CCO (stereo not given)
CC(C)CN1CCN(Cc2ccc3nsnc3c2)CC1CCO (stereo not given)
Cc1ccc(C)c(N2CCN(C(=O)c3ccc4nsnc4c3)CC2)c1
CN1CCC(N2CCN(Cc3ccc4nsnc4c3)CC2CCO)CC1 (stereo not given)
CSCc1cc(N(C)c2ccccc2)nc(-c2ccccn2)n1
CSCc1cc(N2CCOCC2)nc(-c2ccccn2)n1
CC(C)CCN1CCN(Cc2ccc3nsnc3c2)CC1CCO (stereo not given)
Cc1ccccc1CN1CCN(Cc2ccc3nsnc3c2)CC1CCO (stereo not given)
